Where a name gives a salt, the structure may show the parent alone. Whole data set: some 2,000 compounds, median “fractional viability relative to vehicle” near 0.91, cut for the lowest 2% near 0.045. The list comes from a sample in which the lowest values are over-represented; it also holds similar structures and randomly drawn compounds.
System: TYKNU
Experiment: fractional viability relative to vehicle; TYKNU is a high-grade serous ovarian cancer line; higher = less growth inhibition
Conditions: 72 h
In short: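 TYKNU control cells or lentiCRISPRv2 knockout derivatives were plated at 500 cells per well in duplicate into drug-stamped 384-well plates holding a ~2100-compound library at 2 or 10 μM. Culture was in RPMI 1640 with 10% FBS at 37 °C in 5% CO2, with 72 h of drug treatment. Viability was measured by Cell Titer Glo luminescence, and the averaged duplicate treatment wells were normalised to duplicate control wells at the same plate position.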

[1] = 2uM, genotype: DNM1L knockout (sgDNM1L #1)
[2] = 2uM, genotype: sgCTRLA1 (non-targeting control)
[3] = 10uM, genotype: DNM1L knockout (sgDNM1L #1)
[4] = 10uM, genotype: sgCTRLA1 (non-targeting control)

| Compound | fractional viability [1] | fractional viability [2] | fractional viability [3] | fractional viability [4] |
| --- | --- | --- | --- | --- |
| COc1ccc(-c2nc3cc(C4=NNC(=O)CC4C)ccc3[nH]2)cc1 (centres undefined) [Pimobendan] | 1.1 | 1.05 | 0.55 | 0.472 |
| CN1C(C(=O)Nc2ccccn2)=C(O)c2sc(Cl)cc2S1(=O)=O [Lornoxicam] | 1.04 | 1.22 | 0.894 | 0.996 |
| Cc1cc(N2CCOCC2)cc2[nH]c(-c3c(NC[C@@H](O)c4cccc(Cl)c4)cc[nH]c3=O)nc12 | 0.488 | 0.845 | 0.35 | 0.472 |
| C=C1C(=O)O[C@H]2[C@H]1CC/C(C)=C/CC[C@@]1(C)O[C@@H]21 [(-)-Parthenolide] | 0.336 | 0.595 | 0.0299 | 0.0264 |
| C=C1C(=O)O[C@@H]2/C=C(\C)CC/C=C(\C)CC[C@@H]12 [Costunolide] | 0.946 | 1.05 | 0.226 | 0.249 |
| CN(C)CCc1c[nH]c2ccc(CS(=O)(=O)N3CCCC3)cc12 [Almotriptan Malate] | 1.02 | 1.18 | 0.947 | 1.02 |
| CC(C)(O)CC[C@@H](O)[C@](C)(O)[C@H]1CC[C@@]2(O)C3=CC(=O)[C@@H]4C[C@@H](O)[C@@H](O)C[C@]4(C)[C@H]3CC[C@]12C [20-Hydroxyecdysone] | 1.04 | 1.1 | 0.84 | 1.02 |
| COc1cc2nc(N3CCCN(C)CC3)nc(NC3CCN(Cc4ccccc4)CC3)c2cc1OC | 0.474 | 0.548 | 0.0331 | 0.0181 |
| COc1cc2nc(N3CCN(C(=O)C4COc5ccccc5O4)CC3)nc(N)c2cc1OC (centres undefined) [Doxazosin Mesylate] | 1.18 | 1.11 | 1.07 | 0.931 |
| COC(=O)c1ccc2c(c1)[nH]c1ncnc(NCCCN3CCCCC3)c12 | 0.884 | 1.05 | 0.929 | 0.811 |
| COc1cc(OC)c(C(=O)CCCN2CCCC2)c(OC)c1 [Buflomedil HCl] | 0.912 | 1.1 | 0.825 | 1.03 |
| COc1cc2c(NC3CCN(CC4CCCCC4)CC3)nc(N3CCCN(C(C)C)CC3)nc2cc1OCCCN1CCCCC1 | 0.657 | 0.723 | 0.0227 | 0.00884 |
| COc1cc(Nc2c(C#N)cnc3cc(OCCCN4CCN(C)CC4)c(OC)cc23)c(Cl)cc1Cl [Bosutinib (SKI-606)] | 0.41 | 0.574 | 0.138 | 0.111 |
| COc1cc2nc(N3CCN(C(=O)C4CCCO4)CC3)nc(N)c2cc1OC (centres undefined) [Terazosin HCl] | 1.17 | 1.16 | 1.07 | 0.97 |
| COc1cc2nc(N3CCCC3)nc(NCCCCCN3CCCC3)c2cc1OC | 0.426 | 0.543 | 0.0312 | 0.0156 |
| c1coc(CNc2ncnc3[nH]cnc23)c1 [Kinetin] | 1.01 | 1.01 | 0.361 | 0.431 |
| Cc1nn(C)c2c1C(c1ccc(C(F)(F)F)cc1)C(C#N)=C(N)O2 (centres undefined) | 0.924 | 1.08 | 0.886 | 0.86 |
| OC(CN1CCN(c2cccc(Cl)c2)CC1)C(c1ccccc1)c1ccccc1 (centres undefined) | 0.96 | 1.02 | 0.831 | 1.05 |

| Compound | fractional viability [1] | fractional viability [2] | fractional viability [3] | fractional viability [4] |
| --- | --- | --- | --- | --- |
| Cc1cc(C(O)=C2C(=O)C(=O)N(CCCN3CCOCC3)C2c2ccncc2)ccc1OCc1ccccc1 (centres undefined) | 0.77 | 0.984 | 0.802 | 0.726 |
| NC(=O)C(c1ccccc1)(c1ccccc1)[C@@H]1CCN(CCc2ccc3c(c2)CCO3)C1 [Darifenacin HBr] | 0.951 | 1.21 | 0.794 | 0.953 |
| C=C[C@]1(C)C[C@@H](OC(=O)CSC(C)(C)CNC(=O)[C@H](N)C(C)C)[C@]2(C)[C@H](C)CC[C@]3(CCC(=O)[C@H]32)[C@@H](C)[C@@H]1O [Valnemulin HCl] | 0.403 | 0.236 | 0.385 | 0.238 |
| COc1ccc(C(=O)CC2(O)C(=O)Nc3c(Cl)ccc(Cl)c32)cc1 (centres undefined) | 0.264 | 0.243 | 0.175 | 0.186 |
| Cc1ccc(NC(=O)c2ccc(CN3CCN(C)CC3)cc2)cc1Nc1nccc(-c2cccnc2)n1 [Imatinib Mesylate (STI571)] | 1.08 | 1.12 | 0.599 | 0.612 |
| Cc1ccc(NC(=O)c2ccc(CN3CC[C@H](N(C)C)C3)c(C(F)(F)F)c2)cc1Nc1nccc(-c2cncnc2)n1 [Bafetinib (INNO-406)] | 0.684 | 0.569 | 0.0871 | 0.0998 |
| Cc1ccc(C(=O)Nc2ccc(CN3CCN(C)CC3)c(C(F)(F)F)c2)cc1C#Cc1cnc2[nH]ncc2c1 | 0.214 | 0.169 | 0.0362 | 0.0116 |
| Cc1ccc(NC(=O)c2ccc(CN3CCN(C)CC3)cc2)cc1Nc1nc(-c2cccnc2)cs1 [Masitinib (AB1010)] | 1.29 | 1.09 | 0.779 | 0.775 |
| Cc1ccc(NC(=O)c2ccc(CN3CCN(C)CC3)cc2)cc1Nc1nccc(-c2cccnc2)n1 [Imatinib (STI571)] | 1.18 | 1.1 | 0.839 | 0.867 |
| CCN1CCN(Cc2ccc(C(=O)Nc3ccc(C)c(Oc4ccc5c(c4)CC(=O)N5)c3)cc2C(F)(F)F)CC1 | 0.704 | 0.758 | 0.477 | 0.756 |
| Cc1ccc(C(=O)Nc2ccc(CN3CCN(C)CC3)c(C(F)(F)F)c2)cc1C#Cc1cnc2cccnn12 | 0.227 | 0.185 | 0.0344 | 0.0177 |
| CC(C)n1nc(-c2ccc3oc(N)nc3c2)c2c(N)ncnc21 | 0.194 | 0.191 | 0.181 | 0.171 |
| Cc1nc(N(C)C(=O)Cc2ccc(-c3ccccn3)cc2)sc1S(N)(=O)=O [Pritelivir (BAY 57-1293)] | 0.897 | 0.947 | 0.855 | 0.818 |
| COc1cccc(C=NCCN=Cc2cccc(OC)c2[O-])c1[O-].[Cl-].[Mn+3] | 0.805 | 0.978 | 0.756 | 0.897 |
| Cc1nc2ccc(-n3ncc(C(=O)c4cc5ccccc5[nH]4)c3N)cc2[nH]1 | 0.935 | 0.923 | 0.958 | 0.819 |
| Cc1ccc(NC(=O)C2(c3ccc4c(c3)OC(F)(F)O4)CC2)nc1-c1cccc(C(=O)O)c1 [VX-809 (Lumacaftor)] | 0.94 | 1.12 | 0.933 | 1.06 |
| CCO[C@@H]1OC(=O)C[C@@H]1NC(=O)[C@@H]1CCCN1C(=O)[C@@H](NC(=O)c1ccc(N)c(Cl)c1)C(C)(C)C | 0.968 | 1.18 | 0.898 | 1.09 |
| CCC1C/C(=C\c2cccnc2)C(=O)/C(=C/c2cccnc2)C1 (centres undefined) | 0.104 | 0.0876 | 0.0563 | 0.0253 |

From the supplement of paper PMC5919970
